# The supplement of paper PMC8728848
# The sample as a whole holds a higher share of the strongest signals than the screen did.
# B1: Epa21 (Candida glabrata) (protein)
# chain: MGSSHHHHHHSSGLVPRGSHMASTPNIESHPQGCSPVDTSGIKPGLKMDLYRFPITPPGTGCWSWDWLTVTPDFPRSGYWKWPKIAEVDGVVGPLHLDSGHPTCDPLTSVLPHGFNYLQSITTTNFTMVLHGYFVPKQSGKYTFEFKADDALLLNLGAGNAFSCCDYNNSQYNQGEYLAYAIWSKNNQTATLYLEKGIYYPIRVFYHNRCCGAYMDVVYYFNDSPIPNRDFSGLLFSIPDSDSCDANI
# Tests used:
# Assay in all cases: glycan array binding signal (z-score within array); higher = stronger binding
# Conditions in all cases: glycan notation: IUPAC condensed, linker removed
# [1] = biological target: Fuc(a1-2)Gal(b1-4)Fuc(a1-3)]GlcNAc(b1-2)Man(a1-3)[Fuc(a1-2)Gal(b1-4)[Fuc(a1-3)]GlcNAc(b1-2)Man(a1-6)]Man(b1-4)GlcNAc(b1-4)GlcNAc
# How it was run: (§1)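 The binding signal is a Z-score computed within each array and averaged over linkers. Arrays of the same protein sequence at different concentrations or buffers were also averaged together. Data originate from 3228 arrays in the Consortium for Functional Glycomics database, kept only where the protein sequence was available.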
# [2] = biological target: Fuc(a1-2)Gal(b1-4)GlcNAc(b1-3)[Fuc(a1-2)Gal(b1-4)GlcNAc(b1-6)]GalNAc
# How it was run: as §1
# [3] = biological target: Fuc(a1-2)Gal6S(b1-3)GlcNAc6S
# How it was run: as §1
# [4] = biological target: Fuc(a1-2)[Gal(a1-3)]Gal(b1-3)GlcNAc(b1-2)Man(a1-3)[Fuc(a1-2)[Gal(a1-3)]Gal(b1-3)GlcNAc(b1-2)Man(a1-6)]Man(b1-4)GlcNAc(b1-4)GlcNAc
# How it was run: as §1
# [5] = biological target: Fuc(a1-2)[Gal(a1-3)]Gal(b1-4)GlcNAc(b1-6)GalNAc
# How it was run: as §1
# [6] = biological target: Fuc(a1-2)[GalNAc(a1-3)]Gal(b1-4)GlcNAc(b1-6)GalNAc
# How it was run: as §1
# [7] = biological target: Fuc(a1-2)[GalNAc(a1-3)]Gal(b1-4)[Fuc(a1-3)]GlcNAc
# How it was run: as §1
# [8] = biological target: Fuc(a1-3)[Gal(b1-4)]GlcNAc(b1-2)Man
# How it was run: as §1
# [9] = biological target: Fuc(a1-3)[Gal(b1-4)]GlcNAc(b1-3)Gal(b1-4)[Fuc(a1-3)]GlcNAc
# How it was run: as §1
# Fuc(b1-3)GlcNAc = biological target: Fuc(b1-3)GlcNAc
# How it was run: as §1
# Gal(a1-3)Gal(b1-4)Glc = biological target: Gal(a1-3)Gal(b1-4)Glc
# How it was run: as §1
# [10] = biological target: Gal(a1-3)Gal(b1-4)GlcNAc(b1-3)GalNAc
# How it was run: as §1
# Gal(a1-3)GalNAc = biological target: Gal(a1-3)GalNAc
# How it was run: as §1
# Gal(a1-4)GlcNAc = biological target: Gal(a1-4)GlcNAc
# How it was run: as §1
# [11] = biological target: Gal(b1-3)GlcNAc(b1-3)Gal(b1-4)GlcNAc
# How it was run: as §1
# [12] = biological target: Gal(b1-3)GlcNAc(b1-3)Gal(b1-4)[Fuc(a1-3)]GlcNAc(b1-6)[Gal(b1-3)GlcNAc(b1-3)]Gal(b1-4)Glc
# How it was run: as §1
# [13] = biological target: Gal(b1-3)GlcNAc(b1-3)GalNAc
# How it was run: as §1
# [14] = biological target: Gal(b1-4)GlcNAc(b1-2)Man(a1-3)[Gal(b1-4)GlcNAc(b1-2)Man(a1-6)][GlcNAc(b1-4)]Man(b1-4)GlcNAc(b1-4)[Fuc(a1-6)]GlcNAc
# How it was run: as §1
# [15] = biological target: Gal(b1-4)GlcNAc(b1-3)Gal(b1-4)GlcNAc(b1-3)Gal(b1-4)GlcNAc(b1-2)Man(a1-3)[Gal(b1-4)GlcNAc(b1-3)Gal(b1-4)GlcNAc(b1-3)Gal(b1-4)GlcNAc(b1-2)Man(a1-6)]Man(b1-4)GlcNAc(b1-4)GlcNAc
# How it was run: as §1
# [16] = biological target: Gal(b1-4)GlcNAc(b1-3)Gal(b1-4)GlcNAc(b1-3)[Gal(b1-4)GlcNAc(b1-3)Gal(b1-4)GlcNAc(b1-6)]GalNAc
# How it was run: as §1
# [17] = biological target: Gal(b1-4)GlcNAc(b1-3)Gal(b1-4)GlcNAc(b1-6)[Gal(b1-3)]GalNAc
# How it was run: as §1
# [18] = biological target: Gal(b1-4)GlcNAc(b1-3)Gal(b1-4)[Fuc(a1-3)]GlcNAc(b1-3)Gal(b1-4)[Fuc(a1-3)]GlcNAc
# How it was run: as §1
# [19] = biological target: Gal(b1-4)GlcNAc(b1-6)GalNAc
# How it was run: as §1
binder,measurement,setting,value
B1,glycan array binding signal (z-score),[1],2.49
same,glycan array binding signal (z-score),[2],-0.296
same,glycan array binding signal (z-score),[3],4.29
same,glycan array binding signal (z-score),[4],-0.507
same,glycan array binding signal (z-score),[5],-0.214
same,glycan array binding signal (z-score),[6],-0.634
same,glycan array binding signal (z-score),[7],-0.093
same,glycan array binding signal (z-score),[8],-0.558
same,glycan array binding signal (z-score),[9],0.064
same,glycan array binding signal (z-score),Fuc(b1-3)GlcNAc,-1.01
same,glycan array binding signal (z-score),Gal(a1-3)Gal(b1-4)Glc,-0.176
same,glycan array binding signal (z-score),[10],1.03
same,glycan array binding signal (z-score),Gal(a1-3)GalNAc,-0.135
same,glycan array binding signal (z-score),Gal(a1-4)GlcNAc,4.26
same,glycan array binding signal (z-score),[11],-0.56
same,glycan array binding signal (z-score),[12],-0.438
same,glycan array binding signal (z-score),[13],-0.317
same,glycan array binding signal (z-score),[14],-0.687
same,glycan array binding signal (z-score),[15],2.55
same,glycan array binding signal (z-score),[16],1.89
same,glycan array binding signal (z-score),[17],2.73
same,glycan array binding signal (z-score),[18],-0.493
same,glycan array binding signal (z-score),[19],-0.047
